Experimental data: PMC5540273 (PLoS ONE, 2017)

system: EPHA5; conditions: concentration: 1 μM, replicates: in singlicate; n = 1
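Also: KINOMEscan kinase panel screen.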

Row | SMILES | %Inh
1 | COc1cc2c(cc1OCCN1CCNCC1)ncc1c3ccc(C#N)cc3[nH]c21 | 2%
2 | CN(c1ccc(NC(=O)Nc2cc(C(F)(F)F)ccc2F)cc1)c1ccnc(Nc2ccc(S(N)(=O)=O)cc2)n1 [GW809893] | 97.5%
3 | COc1ccc(Nc2nccc(N3CCC(NC(=O)Nc4cccc(OC)c4)C3)n2)cc1 (stereo not shown) [GSK1379742] | 0%
4 | COc1cccc(-c2ccc3c(NC(=O)C4CC4)n[nH]c3n2)c1 [SB-710903] | 0%
5 | CNC(=O)c1ccccc1Nc1nc(Nc2ccc(N3CCOCC3)cc2)ncc1Cl.Cl [GSK1576028] | 0%
6 | O=C(NC1CCN(c2ccnc(Nc3ccc(F)cc3)n2)C1)c1cc2ccccc2s1 (stereo not shown) [GSK1379716] | 2%
7 | O=C(Nc1cccc(Oc2ccc3nc(NC(=O)C4CC4)cn3n2)c1)c1ccccc1C(F)(F)F | 0%
8 | Cl.c1ccc(-c2ccc3c(Nc4ccc5[nH]ncc5c4)ccnc3c2)nc1 [GW440137] | 0%
9 | Cl.Cl.NCC(NC(=O)c1cc(-c2ccccc2)c(-c2ccnc3[nH]ccc23)s1)c1ccccc1 (stereo not shown) [GSK1321561] | 6%
10 | C[C@@H](Oc1cc(-n2cnc3cc(-c4ccnc(NCCS(C)(=O)=O)c4)ccc32)sc1C(N)=O)c1ccccc1Cl [GSK907232] | 0%
11 | O=C(Nc1cccc(-c2nn3ccccc3c2-c2ccnc(Nc3cccc(F)c3)n2)c1)c1c(F)ccc(F)c1Cl [GSK357952] | 0%
12 | Cc1occc1-c1ncc(OC[C@@H](N)Cc2c[nH]c3ccccc23)cc1-c1ccc2[nH]nc(C)c2c1.O=C(O)C(F)(F)F [GSK682037] | 0%
13 | CCc1ccc(-c2ccc3c(c2)-c2c(cnn2C)S(=O)(=O)N3C)cc1 | 8%
14 | O=c1[nH]cc(-c2ccc(N3CCOCC3)cc2)c2sc(-c3cn[nH]c3)cc12 [GSK2276055] | 0%
15 | Cc1cccc(NC(=O)Nc2ccc(Oc3ncnc4ccn(C)c34)cc2)c1 | 9%
16 | CC(C)(C)c1ccc2nccc(Nc3cccc(O)c3)c2c1 [GW856795] | 37%
17 | COc1cc(Nc2nccc(-c3c(-c4cccc(NC(=O)c5c(F)cccc5F)c4)nn4ccccc34)n2)cc(OC)c1OC [GSK323521] | 21%
18 | CCn1c(-c2nonc2N)nc2c(C#CC(C)(C)O)ncc(OCCCCN)c21.O=C(O)C(F)(F)F.O=C(O)C(F)(F)F [GSK507274] | 0%
19 | O=C(Nc1cccc(-c2nn3ncccc3c2-c2ccnc(Nc3ccccc3)n2)c1)c1c(F)cccc1F [GSK198271] | 0%

Row | SMILES | %Inh
20 | Cn1cc(-c2ccc3c(c2)CCN3C(=O)Cc2cccc(Cl)c2)c2c(N)ncnc21 [GSK2606590] | 0%
21 | CN1CCN(Cc2cccc(-c3ccc4c(Nc5ccc(Oc6ccccc6)cc5)ccnc4c3)c2)CC1 [GW578342] | 0%
22 | Oc1cc(Nc2ccnc3cc(I)ccc23)ccc1F [GW552771] | 0%
23 | CCCCc1nn2ncccc2c1-c1ccnc(Nc2ccc(N3CCN(C)CC3)cc2)n1 [GW684941] | 0%
24 | O=C(Nc1n[nH]c2cc(-c3ccoc3)ccc12)C1CC1 [SB-738481] | 2%
25 | COc1cccc(C2=C(Nc3ccc(Cl)c(C(=O)O)c3)C(=O)NC2=O)c1 [SB-390769] | 0%
26 | CCS(=O)(=O)c1ccc(OC)c(Nc2nccc(-c3c(-c4cccc(NC(=O)c5c(F)cccc5F)c4)nn4ncccc34)n2)c1 [GSK326180] | 0%
27 | Nc1ncc(-c2cccnc2)c2scc(-c3ccc4c(c3)CCN4C(=O)Cc3ccccc3)c12 [GSK683281] | 0%
28 | Cc1ccc(C(=O)N2CC[C@@H](O)C2)cc1-n1c(C)cc(OCc2ccc(F)cc2F)c(Br)c1=O | 0%
29 | CC(=O)Nc1nc2cnc(Nc3cc(NC(=O)c4cccc(C5(C#N)CC5)c4Cl)ccc3C)nc2s1 | 3%
30 | COc1cc(Nc2nccc(N3CCC(NC(=O)c4cc5ccccc5s4)C3)n2)cc(OC)c1OC (stereo not shown) [GSK1379760] | 0%
31 | Cc1ccc(C(=O)Nc2ccc(Nc3ccnc4cc(-c5nccs5)ccc34)cc2O)cc1.Cl [GW494702] | 0%
32 | Cc1ccc(C)c(NC(=O)NC2CCN(c3ccnc(Nc4ccc(F)cc4)n3)C2)c1 (stereo not shown) [GSK1379720] | 0%
33 | CN(C)S(=O)(=O)c1cc(-c2ccc3nccc(-c4cccc(S(N)(=O)=O)c4)c3c2)cnc1N [GSK1669921] | 0%
34 | COc1cccc(NC(=O)NC2CCN(c3ccnc(Nc4cc(OC)c(OC)c(OC)c4)n3)C2)c1 (stereo not shown) [GSK1379763] | 0%
35 | Fc1ccc(-c2ncn(C3CCNCC3)c2-c2ccnc(Oc3ccc(-c4ccccc4)cc3)n2)cc1 [SB-245391] | 9%
36 | Cn1cc(-c2[nH]c3cc(NC(=O)[C@H](N)C4CCCCC4)cc4c3c2C=NNC4=O)cn1 | 12%
37 | Cl.Cl.NCC(NCc1ccc(-c2ccnc3[nH]ccc23)s1)c1ccccc1 (stereo not shown) [GSK1321565] | 0%
